# Experimental data from ChEMBL document CHEMBL3988442, “University of Dundee, Small-Polar-MMV Screening Library” (2021).
# For some of these results: Potency and affinity values are given separately.
# Legend:
# Design in all cases: scale not given: direction of the effect not stated beside the values
# [1] = target: Protein translocase subunit SecA (Escherichia coli (strain K12)) (UniProt P10408); test: Assay to Identify E. coli SecA ATPase Inhibitors; type: functional; conditions: 30 µM
# [2] = target: T1, Ubiquitin-activating enzyme e1, putative (Leishmania donovani (strain BPK282A1)) (UniProt E9BSI1); test: Leishmania donovani Ubiquitin Activating Enzyme (LdE1); type: functional; conditions: 30 µM
# T1 sequence (whole entry): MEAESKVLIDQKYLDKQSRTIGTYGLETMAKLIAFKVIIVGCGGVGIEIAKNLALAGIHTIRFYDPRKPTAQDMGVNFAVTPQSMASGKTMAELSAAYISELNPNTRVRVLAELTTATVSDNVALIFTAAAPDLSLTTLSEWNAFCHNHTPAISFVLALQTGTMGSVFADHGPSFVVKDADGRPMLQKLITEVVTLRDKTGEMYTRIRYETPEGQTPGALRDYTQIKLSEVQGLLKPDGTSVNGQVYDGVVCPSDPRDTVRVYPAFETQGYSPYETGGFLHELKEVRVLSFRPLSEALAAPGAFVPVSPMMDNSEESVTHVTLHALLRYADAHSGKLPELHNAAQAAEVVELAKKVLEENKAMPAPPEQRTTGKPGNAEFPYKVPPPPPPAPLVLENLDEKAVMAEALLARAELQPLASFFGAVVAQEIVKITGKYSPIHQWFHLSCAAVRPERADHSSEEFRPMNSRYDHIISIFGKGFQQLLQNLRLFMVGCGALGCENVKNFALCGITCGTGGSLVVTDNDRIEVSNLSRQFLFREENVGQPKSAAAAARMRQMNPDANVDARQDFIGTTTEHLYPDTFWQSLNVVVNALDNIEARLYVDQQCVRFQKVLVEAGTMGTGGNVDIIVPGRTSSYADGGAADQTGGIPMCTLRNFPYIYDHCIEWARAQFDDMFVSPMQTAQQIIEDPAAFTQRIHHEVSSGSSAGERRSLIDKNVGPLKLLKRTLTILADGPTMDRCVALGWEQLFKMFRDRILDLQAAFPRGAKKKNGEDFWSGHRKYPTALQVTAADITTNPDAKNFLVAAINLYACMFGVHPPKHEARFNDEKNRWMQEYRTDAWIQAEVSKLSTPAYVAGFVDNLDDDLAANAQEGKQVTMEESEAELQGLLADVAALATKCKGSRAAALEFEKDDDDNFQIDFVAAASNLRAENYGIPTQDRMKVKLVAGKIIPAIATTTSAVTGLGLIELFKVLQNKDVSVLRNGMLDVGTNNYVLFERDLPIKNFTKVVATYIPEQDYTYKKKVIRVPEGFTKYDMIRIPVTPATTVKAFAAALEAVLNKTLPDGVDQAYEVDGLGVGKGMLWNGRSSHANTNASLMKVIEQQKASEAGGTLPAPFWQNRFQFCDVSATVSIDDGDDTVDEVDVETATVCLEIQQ
# [3] = target: AMP-activated protein kinase, AMPK (Homo sapiens) (UniProt P54646+O43741+P54619+Q9UGJ0+Q9Y478+Q13131+Q9UGI9); test: AMP-dependent Kinase enzyme assay. An in vitro enzyme assay that detects ADP turnover that is directly proportional to AMPK activity. This uses naive AMPK that is activated during the assay with MK-8722; type: functional; conditions: 30 µM
# [4] = target: Sialic acid-binding Ig-like lectin 9 (Homo sapiens) (UniProt Q9Y336); test: Hs-Siglec9 ALPHAscreen SOP 20170721; conditions: 10 µM
# [5] = test system: Trypanosoma cruzi; test: Trypanosoma cruzi phosphomannomutase and mannose-1-phosphate guanylyltransferase assay; type: functional; conditions: 10 µM
# [6] = target: T2, Arginase-2, mitochondrial (Homo sapiens) (UniProt P78540); test: in vitro enzyme assay to detect the production of urea directly proportional to the activity of Arginase II; type: functional; conditions: 33.3 µM; further: in the data most compounds retested in dose-response had high values
# T2 sequence (whole entry): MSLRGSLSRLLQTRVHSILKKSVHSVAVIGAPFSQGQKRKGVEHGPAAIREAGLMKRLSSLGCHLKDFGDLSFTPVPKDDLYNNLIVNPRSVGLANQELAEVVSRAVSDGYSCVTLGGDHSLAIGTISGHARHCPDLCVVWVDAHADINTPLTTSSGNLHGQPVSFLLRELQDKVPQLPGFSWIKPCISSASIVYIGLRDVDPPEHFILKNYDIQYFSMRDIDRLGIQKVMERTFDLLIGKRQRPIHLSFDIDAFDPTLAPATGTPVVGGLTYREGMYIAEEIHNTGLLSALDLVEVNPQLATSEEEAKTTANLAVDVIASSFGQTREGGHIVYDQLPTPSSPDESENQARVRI
# [7] = target: T3, Proteasome subunit beta (Trypanosoma cruzi) (UniProt O96673); test: Trypanosoma cruzi proteasome chymotrypsin-like activity (TcProtChymo) assay.; further: in the data most compounds retested in dose-response had high values; type: functional; conditions: 9.37 µM
# T3 sequence (whole entry): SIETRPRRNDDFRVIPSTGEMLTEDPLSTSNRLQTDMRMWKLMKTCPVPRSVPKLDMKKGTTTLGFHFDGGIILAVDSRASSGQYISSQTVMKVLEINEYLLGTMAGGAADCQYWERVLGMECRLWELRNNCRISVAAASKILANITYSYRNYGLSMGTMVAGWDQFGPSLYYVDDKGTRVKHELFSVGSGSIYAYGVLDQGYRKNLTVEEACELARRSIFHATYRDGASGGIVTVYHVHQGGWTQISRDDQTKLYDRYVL
# [8] = organism: Homo sapiens; test: To identify inhibition of the IFN signalling (Jak-Stat) pathway via expression of an eGFP reporter gene under the control of an IFN-stimulated response element (ISRE) containing MxA promoter.; type: functional; conditions: 30 µM
# [9] = target: T4, Tyrosyl-tRNA synthetase, putative (Trypanosoma cruzi (strain CL Brener)) (UniProt Q4DSP6); test: Trypanosoma cruzi tyrosyl tRNA synthetase (TcYRS) _High Tyrosine SOP; type: functional; conditions: 30 µM; further: in the data most compounds retested in dose-response had high values
# T4 sequence (whole entry): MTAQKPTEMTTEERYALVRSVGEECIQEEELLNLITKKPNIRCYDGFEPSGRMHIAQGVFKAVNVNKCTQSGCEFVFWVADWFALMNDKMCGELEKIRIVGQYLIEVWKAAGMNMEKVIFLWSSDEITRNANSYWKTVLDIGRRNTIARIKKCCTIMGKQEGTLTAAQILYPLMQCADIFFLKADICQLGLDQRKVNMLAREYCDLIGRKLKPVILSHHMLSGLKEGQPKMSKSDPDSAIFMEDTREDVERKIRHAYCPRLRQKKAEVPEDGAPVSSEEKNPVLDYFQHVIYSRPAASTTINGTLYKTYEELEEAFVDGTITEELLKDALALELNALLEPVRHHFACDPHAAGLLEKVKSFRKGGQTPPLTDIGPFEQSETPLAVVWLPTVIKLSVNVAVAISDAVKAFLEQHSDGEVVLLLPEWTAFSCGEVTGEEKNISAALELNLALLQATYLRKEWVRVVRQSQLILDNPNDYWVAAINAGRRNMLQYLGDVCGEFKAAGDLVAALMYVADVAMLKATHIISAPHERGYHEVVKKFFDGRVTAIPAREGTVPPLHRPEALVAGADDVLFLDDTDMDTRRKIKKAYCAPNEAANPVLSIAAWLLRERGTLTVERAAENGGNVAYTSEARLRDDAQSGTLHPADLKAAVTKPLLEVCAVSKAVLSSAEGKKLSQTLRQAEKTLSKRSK
# [10] = target: T4, Tyrosyl-tRNA synthetase, putative (Trypanosoma cruzi (strain CL Brener)); test: Trypanosoma cruzi tyrosyl tRNA synthetase (TcYRS) SOP; type: functional; conditions: 30 µM
# [11] = target: Chromo domain-containing protein 1 (Saccharomyces cerevisiae (strain ATCC 204508 / S288c) (Baker's yeast)) (UniProt P32657); test: ScCHD-1 Enzyme Inhibition Assay; type: functional; conditions: 30 µM; further: in the data most compounds retested in dose-response had high values
# Sequence of Chromo domain-containing protein 1 (Saccharomyces cerevisiae (strain ATCC 204508 / S288c) (Baker's yeast)) (P32657 whole entry, the tested form may be a part): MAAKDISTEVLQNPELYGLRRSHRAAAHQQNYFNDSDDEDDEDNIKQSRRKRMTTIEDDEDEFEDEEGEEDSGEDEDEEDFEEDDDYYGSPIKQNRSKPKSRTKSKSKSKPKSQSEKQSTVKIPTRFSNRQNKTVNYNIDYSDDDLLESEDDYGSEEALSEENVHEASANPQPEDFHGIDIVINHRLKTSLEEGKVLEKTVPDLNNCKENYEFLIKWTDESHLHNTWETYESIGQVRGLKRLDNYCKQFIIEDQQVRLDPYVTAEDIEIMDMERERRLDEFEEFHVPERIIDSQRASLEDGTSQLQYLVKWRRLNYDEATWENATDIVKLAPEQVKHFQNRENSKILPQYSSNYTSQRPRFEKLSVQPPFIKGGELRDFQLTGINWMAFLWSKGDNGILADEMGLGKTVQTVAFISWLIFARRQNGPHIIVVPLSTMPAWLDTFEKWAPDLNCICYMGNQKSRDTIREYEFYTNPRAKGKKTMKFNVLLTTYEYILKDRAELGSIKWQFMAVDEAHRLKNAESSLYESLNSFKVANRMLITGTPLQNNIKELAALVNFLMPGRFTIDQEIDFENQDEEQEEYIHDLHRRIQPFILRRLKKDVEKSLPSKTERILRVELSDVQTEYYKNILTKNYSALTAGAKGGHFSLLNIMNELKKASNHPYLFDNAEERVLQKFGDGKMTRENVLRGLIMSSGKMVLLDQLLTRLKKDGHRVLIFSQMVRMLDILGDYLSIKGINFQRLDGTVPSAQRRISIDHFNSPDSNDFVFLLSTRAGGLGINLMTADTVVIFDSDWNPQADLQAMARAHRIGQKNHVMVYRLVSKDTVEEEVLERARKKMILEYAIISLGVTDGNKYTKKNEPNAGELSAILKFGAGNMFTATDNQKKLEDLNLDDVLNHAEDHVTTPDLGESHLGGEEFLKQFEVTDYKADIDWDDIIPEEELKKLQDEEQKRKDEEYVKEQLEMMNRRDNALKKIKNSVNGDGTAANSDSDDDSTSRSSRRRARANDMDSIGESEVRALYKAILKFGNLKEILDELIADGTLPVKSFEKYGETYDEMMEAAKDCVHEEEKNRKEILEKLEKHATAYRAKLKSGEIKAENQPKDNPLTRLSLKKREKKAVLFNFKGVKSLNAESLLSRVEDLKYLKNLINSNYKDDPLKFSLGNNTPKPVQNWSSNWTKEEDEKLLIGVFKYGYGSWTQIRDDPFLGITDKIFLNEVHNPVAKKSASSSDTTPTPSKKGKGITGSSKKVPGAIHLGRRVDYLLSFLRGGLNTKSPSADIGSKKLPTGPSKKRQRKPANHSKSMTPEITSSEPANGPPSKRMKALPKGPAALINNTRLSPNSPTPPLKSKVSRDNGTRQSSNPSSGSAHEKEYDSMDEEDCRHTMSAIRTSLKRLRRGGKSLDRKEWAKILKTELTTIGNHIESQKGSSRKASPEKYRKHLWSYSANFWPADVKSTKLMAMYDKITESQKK
# Sequence of Sialic acid-binding Ig-like lectin 9 (Homo sapiens) (Q9Y336 whole entry): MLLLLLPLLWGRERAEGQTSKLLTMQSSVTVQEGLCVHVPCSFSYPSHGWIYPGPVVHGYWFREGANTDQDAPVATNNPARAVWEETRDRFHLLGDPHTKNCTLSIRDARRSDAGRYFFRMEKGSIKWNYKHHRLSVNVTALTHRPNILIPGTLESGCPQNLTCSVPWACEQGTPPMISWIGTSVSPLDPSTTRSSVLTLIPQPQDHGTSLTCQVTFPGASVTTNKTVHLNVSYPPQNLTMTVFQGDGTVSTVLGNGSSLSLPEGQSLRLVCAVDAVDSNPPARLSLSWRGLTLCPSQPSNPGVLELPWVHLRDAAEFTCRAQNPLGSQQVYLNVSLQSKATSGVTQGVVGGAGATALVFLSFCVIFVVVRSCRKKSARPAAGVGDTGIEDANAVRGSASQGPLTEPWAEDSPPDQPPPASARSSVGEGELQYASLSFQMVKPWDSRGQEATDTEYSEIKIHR
# Sequence of Protein translocase subunit SecA (Escherichia coli (strain K12)) (P10408 whole entry): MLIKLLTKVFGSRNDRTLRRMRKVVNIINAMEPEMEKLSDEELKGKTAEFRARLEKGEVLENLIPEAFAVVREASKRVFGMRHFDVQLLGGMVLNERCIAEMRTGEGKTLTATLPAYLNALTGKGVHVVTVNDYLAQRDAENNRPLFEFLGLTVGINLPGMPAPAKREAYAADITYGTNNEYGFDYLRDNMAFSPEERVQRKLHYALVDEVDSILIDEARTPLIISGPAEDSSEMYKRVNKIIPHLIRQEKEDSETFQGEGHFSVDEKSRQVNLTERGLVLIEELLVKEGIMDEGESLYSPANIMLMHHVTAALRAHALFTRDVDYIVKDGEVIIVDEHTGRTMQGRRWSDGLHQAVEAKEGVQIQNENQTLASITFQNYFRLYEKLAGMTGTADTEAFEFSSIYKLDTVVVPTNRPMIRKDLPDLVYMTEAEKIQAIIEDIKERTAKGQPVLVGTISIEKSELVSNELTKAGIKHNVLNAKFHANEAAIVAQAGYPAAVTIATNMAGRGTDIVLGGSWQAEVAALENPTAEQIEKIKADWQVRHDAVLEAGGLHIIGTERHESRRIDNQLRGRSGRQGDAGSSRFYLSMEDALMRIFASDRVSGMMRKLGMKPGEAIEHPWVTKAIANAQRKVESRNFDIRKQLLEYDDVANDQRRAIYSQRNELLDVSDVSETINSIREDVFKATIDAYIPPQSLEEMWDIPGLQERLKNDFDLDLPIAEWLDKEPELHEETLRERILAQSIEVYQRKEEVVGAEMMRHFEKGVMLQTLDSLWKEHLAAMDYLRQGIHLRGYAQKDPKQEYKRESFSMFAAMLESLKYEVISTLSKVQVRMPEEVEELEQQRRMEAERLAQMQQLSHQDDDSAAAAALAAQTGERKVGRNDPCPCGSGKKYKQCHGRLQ
SMILES,Percent Effect [1] [%],Percent Effect [2] [%],Percent Effect [3] [%],Percent Effect [4] [%],Percent Effect [5] [%],Percent Effect [6] [%],Percent Effect [7] [%],Percent Effect [8] [%],Percent Effect [9] [%],Percent Effect [10] [%],Percent Effect [11] [%]
CCCn1c(C)c(CC(=O)N(C)CCOC)c2c1CC(C)(C)CC2=O,-3.48,5.2,0.628,11.4,6.59,-38.6,3,-27.9,6.45,8.64,-8.76
O=C(C1CCOC1)N1C[C@H]2CN(Cc3nccs3)C[C@H]2C1 (stereo partly specified),-7.06,5.41,2.27,-7.15,-3.81,-6.69,15.7,-4.44,0,2.56,-2.08
COCC1COCCC12CCN(C(=O)CCc1ccccc1)CC2 (stereo unspecified),-7.38,0,1.05,-3.38,-2.73,0,4.65,-6.87,3.96,3.66,6.04
NC(=O)c1cc(C2CCCN(C(=O)CCc3ccsc3)C2)n[nH]1 (stereo unspecified),-9.05,5.2,5.08,-5.24,-5.43,-1.78,-5.57,30.9,3.88,7.32,-4.93
Cc1nn(C)c(N(C)C)c1CNCc1ccccc1Cn1cncn1,-6.25,6.33,-0.0601,1.64,-1.33,0.215,6.52,3.54,3.12,-5.06,-11.2
O=C(NC1CCN(c2snc3ccccc23)CC1)C1CCC1,-4.68,16.5,-3.67,3.44,-1.74,-1.07,9.43,21.9,4.17,20.2,-33
COc1cc2ncn(CC(=O)NCCCN(C)C)c(=O)c2cc1OC,-1.85,1.33,-1.58,0.564,-8.84,-3.35,7.76,-4.68,4.23,-53.9,-7.79
CN(C)C(=O)CC1CC2(CCN(CC3CC3)CC2)c2cc(F)ccc21 (stereo unspecified),-6.7,5.41,-8.18,-5.86,-2.44,-4.14,3.14,5.88,-5.41,-2.56,5.46
O=C(c1ccncn1)N1CCO[C@H]2[C@@H](OCc3cccnc3)CC[C@@H]21,-1.55,8,-0.169,5.8,-3.48,-23.8,8.72,2.92,-6.25,7.5,-6.65
O=C(CCc1cccs1)N1CCC(Nc2cccnn2)CC1,-7.51,-23.7,-9.73,4.64,8.87,1.8,9.73,5.28,9.36,23.5,-11.1
Cc1cccc(Cn2ccc(NS(C)(=O)=O)n2)c1,-6.41,7.79,-2.37,7.5,7.77,-40,9.65,0.107,6.45,11.1,-7.65
